Inconclusive results are not listed. Calls of active or inactive are those of the source. Calls follow the shape of the dose curve; as a rule, active = well fitted inhibition curve with a large enough effect; inconclusive = small, poorly fitted or top-dose-only effect; inactive = no such curve, though single readings can be large or run the other way.
Test: qHTS Assay for Lipid Storage Modulators: S3 Assay against Probe and Analogs
Conditions: Drosophila S3 cells, BODIPY lipid droplet fluorescence, 18-24 h, oleic acid added to induce droplets; series mostly up to 46.1 µM
How it was run: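 Drosophila S3 cells, 5,000/well, dosed with compounds (0.46% DMSO final) and oleic acid to induce lipid droplets, 18-24 h at 25 °C. BODIPY 493/503 and Cell Tracker Red read by laser-scanning cytometry; % activity relative to 20 uM Triacsin C.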

Potency, inactive:
CCn1c(C(=O)NCCc2ccc(OC)cc2)cc2sccc21, CCn1c(C(=O)NCc2ccc(OC)c(OC)c2)cc2sccc21, CCOC(=O)C1CCN(C(=O)C2(NC(=O)Nc3ccc(F)cc3F)CCCCC2)CC1, O=C(c1cc2sccc2n1Cc1ccccc1)N(CCc1ccc(O)c(O)c1)Cc1ccccc1, O=C(NC1CCCc2c1cnn2-c1ccc(F)cc1F)c1ccc(C(=O)c2ccccc2)cc1 (stereo not drawn), CCOc1ccc(CCNC(=O)c2cccs2)cc1OCC, CCOc1ccc(CCNC(=O)c2ccnn2Cc2cccc(C)c2)cc1OCC, CCOc1ccc(CCNC(=O)c2ccc3[nH]ccc3c2)cc1OCC, O=C(NC1CCCc2c1cnn2-c1ccc(F)cc1F)C1CC1 (stereo not drawn), CCOc1ccc(CCNC(=O)c2ccc3ccccc3n2)cc1OCC, CCOc1ccc(CCNC(=O)c2ccc(C3(C(F)(F)F)N=N3)cc2)cc1OCC

Potency, active:
CC(C)(C)OC(=O)NCCOCCOCCOc1ccc(-n2ncc3c2CCCC3NC(=O)c2ccccn2)cc1 (stereo not drawn) 9.3 nM, CCOC(=O)C1CCN(C(=O)C(C)(C)NC(=O)Nc2ccc(Cl)cc2Cl)CC1 1480 nM, COc1cccc(-n2ncc3c2CCCC3NC(=O)c2ccccn2)c1 (stereo not drawn) 3.7 nM, CCOc1ccc(CCNC(=O)c2cc3sccc3n2Cc2ccc(Cl)c(F)c2)cc1OCC 5.9 nM, CCOc1cc2c(cc1OCC)CN(C(=O)c1cc3sccc3n1Cc1ccccc1)CC2 1320 nM, O=C(NC1CCCc2c1cnn2-c1ccc(F)cc1F)c1ccsc1 (stereo not drawn) 11.8 nM, CCOc1ccc(CCNC(=O)c2cc3c(s2)CCC3)cc1OCC 332 nM
